Source: PubChem BioAssay AID2650 (Broad Institute, 2010)
Among all 320,000 compounds or so, about 320 (0.1%) were called active. The entries come from a sample that favours actives as a whole. A number with no mark means an inactive call.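 How the source made its calls: active means more than half of replicates show inhibition above 20%; inconclusive means some but at most half of replicates above 20% inhibition; inactive means no replicate shows inhibition above 20%.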

Biological target: Glycogen synthase kinase-3 alpha (Homo sapiens) (UniProt P49840)
Test: blockers of GSK3A enzyme activity – biochemical, luminescence, cell-free homogeneous, HTS, primary screen (AID 2650);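 further: GST-tagged GSK-3 alpha with peptide substrate and 25 µM ATP; 0% = DMSO neutral wells and 100% = GW8510 positive control wells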
Details: GSK-3 alpha kinase, ADP-Glo luminescence, 60 min; at 10 µM; hits give high values

Glycogen synthase kinase-3 alpha (Homo sapiens), sequence (P49840 whole entry, looked up): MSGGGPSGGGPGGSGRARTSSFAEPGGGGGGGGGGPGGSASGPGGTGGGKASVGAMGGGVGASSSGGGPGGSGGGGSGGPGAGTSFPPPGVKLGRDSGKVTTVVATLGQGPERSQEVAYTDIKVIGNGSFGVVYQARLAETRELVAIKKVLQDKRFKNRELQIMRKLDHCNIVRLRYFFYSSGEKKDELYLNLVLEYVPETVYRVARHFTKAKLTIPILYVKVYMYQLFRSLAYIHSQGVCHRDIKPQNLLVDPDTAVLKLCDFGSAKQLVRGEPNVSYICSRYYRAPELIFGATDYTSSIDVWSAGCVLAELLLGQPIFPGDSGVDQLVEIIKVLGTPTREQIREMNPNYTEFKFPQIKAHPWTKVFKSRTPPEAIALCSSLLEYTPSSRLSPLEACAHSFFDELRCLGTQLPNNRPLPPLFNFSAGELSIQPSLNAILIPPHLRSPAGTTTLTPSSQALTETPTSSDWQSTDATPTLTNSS

SMILES | inhibition
O=C(OCC1OC(Oc2ccc(O)cc2)C(O)C(O)C1O)c1ccccc1 (centres undefined) | 19.4%
N#Cc1ccc(OCC(=O)NC(=O)NC2CCS(=O)(=O)C2)cc1 (centres undefined) | 0.468%
CCCn1c(N)c(N(CCOC)C(=O)C2CCCC2)c(=O)[nH]c1=O | -0.139%
O=c1c2c3c(sc2n(CCN2CCCC2)c(=O)n1Cc1ccccc1)CCCCC3 | 0.297%
O=C(c1ccccc1F)N(Cc1ccccc1)Cc1ccccc1 | 0.121%
COc1ccc(-n2c(=S)[nH]c3sc4c(c3c2=O)CCc2ccccc2-4)cc1 | -1.96%
O=C(CCNS(=O)(=O)c1ccc(Br)s1)NCc1ccccc1Cl | 0.12%
CC(C)(C)NS(=O)(=O)NC(=O)C1=C(N2CCCC2)COC1=O | -2.51%
CC(=O)N1CCc2cc(S(=O)(=O)NC3CCCCC3)ccc21 | 1.13%
COc1ccc(NC(=O)CN2C(=O)COc3ccc(S(=O)(=O)N4CCOCC4)cc32)c(OC)c1 | -0.917%
COc1ccc(NC(=O)c2cc([N+](=O)[O-])ccc2NC(=O)CNC2CCCCC2C)c(OC)c1 (centres undefined) | -2.82%
N#Cc1ccccc1CN1C(=O)S/C(=C/c2cccn2-c2cccc(C(=O)O)c2)C1=O | 3.06%
N#CCc1c(C#N)c(N)nc(N2CCCC2)c1C#N | 5.31%
Cc1ccc(CNCc2ccc3c(c2)OCO3)c(C)c1 | -0.957%
COc1ccccc1NC(=O)CSc1nnc(CNC(=O)c2ccccc2F)o1 | -1.79%
CCOCC(=O)Nc1ncc(S(=O)(=O)c2ccc([N+](=O)[O-])cc2)s1 | -1.6%
O=C1c2ccccc2C2=Nc3ccccc3SC(c3ccccc3F)C12 (centres undefined) | -0.696%
O=C(CNC(=O)OCc1ccccc1)Oc1cc2oc(=O)cc(-c3ccccc3)c2cc1Cl | -0.182%
CC1CCCCC12NC(=O)N(CC(=O)OCC(=O)NCc1ccc(F)cc1)C2=O (centres undefined) | -2.66%
Cc1cc(C)n(Cc2cnc(N3CCOCC3)s2)n1 | -2.61%
O=C(COC(=O)Cc1ccc(Br)cc1)Nc1ccc(N2CCOCC2)cc1 | -2.2%
O=C(CSc1nc2nccnc2c(=O)n1Cc1cccs1)Nc1ccccc1F | 1.43%
COc1ccc(Cc2n[nH]c(=S)n2NC(=O)Nc2ccc(C)cc2)cc1 | -4.11%

SMILES | inhibition
Cc1cc(C)c(C(=O)CSc2nc(C)cc(=O)[nH]2)c(C)c1 | -3.36%
Oc1ccc(-c2nnc(Nc3ccccc3)c3ccccc23)cc1 | 0.551%
NNC(=O)c1nnn(-c2nonc2N)c1CN1CCCC1 | 23.2%
Cc1cc(C)cc(N(CCC#N)C(=O)CN2C(=O)NC3(CCCC3)C2=O)c1 | -1.84%
Cc1ccc(C(=O)N/N=C\c2cc(Br)c(Br)o2)cn1 | 2.23%
CC1CCCN(C(=O)CN2C(=O)c3ccccc3S2(=O)=O)C1 (centres undefined) | -0.713%
CN(CC1CCCN(CCc2cccc(C(F)(F)F)c2)C1)C(=O)c1ccc2nc[nH]c2c1 (centres undefined) | 2.9%
O=C1CN(C(=O)COC(=O)/C=C/c2ccc(F)cc2)c2ccccc2N1 | -0.211%
c1ccc2c(NCC3CCCO3)nc(-c3ccncc3)nc2c1 (centres undefined) | 4.61%
Cc1cc(C)c(S(=O)(=O)n2cc(C(C)C(N)C(=O)O)c3ccccc32)c(C)c1 (centres undefined) | -2.93%
CS(=O)(=O)N(CC(=O)NC1CCCC1)Cc1ccc(F)cc1 | 10.3%
Cc1ccccc1-c1cc(C(=O)NCc2cccs2)n(CC2CC(c3cccnc3)=NO2)n1 (centres undefined) | 8.15%
CC(C)c1ccc(/C=C2\NC(=O)NC2=O)cc1 | 24.7%
O=C(OCC(=O)N(CCc1ccccc1)Cc1ccccc1)c1ccccc1[N+](=O)[O-] | 0.711%
Brc1ccccc1CN1CCC(Cc2ccccc2)CC1 | -0.57%
COC(=O)C1=C[C@@H](C(=O)OC)[C@@H]2C3=C(C(=O)[C@]2(C)NC(=O)c2ccccc2)[C@H](C)n2c(=O)n(C)c(=O)n2[C@@H]3C1 | -1.38%
COc1ccc2nc3n(c(=O)c2c1)-c1ccc(Cl)cc1C(=O)NC3Cc1ccccc1 (centres undefined) | -2.35%
CC(C)c1nnc(NC(=O)COC(=O)/C=C/c2ccc([N+](=O)[O-])cc2)s1 | 0.211%
Cc1cccc2sc(N(CCCN(C)C)C(=O)CCS(=O)(=O)c3ccccc3)nc12 | 1.84%
Cn1c(-c2ccc(F)cc2)cc2onc(-c3ccccc3Cl)c2c1=O | -1.73%
O=C(CN(C(=O)c1csnn1)c1cccc(F)c1)NCc1ccc(F)cc1 | 0.738%
O=C(Nc1ccccn1)C1CCN(S(=O)(=O)c2ccccc2)CC1 | 3.28%
CCCc1nc2oc3c(=O)[nH]cnc3c2c2c1COC(C)(C)C2 | 3.6%

SMILES | inhibition
O=C(CN1CCC(O)(c2cccc(C(F)(F)F)c2)CC1)NCCc1ccccc1 | -1.83%
CC(C)(C)OC(=O)C[C@@H]1C/C=C\C[C@H](CC(=O)N[C@@H](CO)Cc2ccccc2)C(=O)N[C@H](Cc2ccccc2)COC1=O | 0.493%
O=C(NCc1csc(-c2cccs2)n1)C1CC1 | 0.318%
COC(=O)c1ccc(C23CC4(C2)[C@H](CN(Cc2cccnc2)[C@@H]4c2ccccc2)C3c2ccc(Cl)nc2)cc1 (some centres undefined) | -1.59%
CCc1ccccc1NC(=O)CSc1nnc(-c2ccncc2)o1 | 0.246%
O=C1/C(=C/c2ccc3c(c2)OCO3)Oc2cc(OCC(=O)N3CC(O)C[C@H]3C(=O)O)ccc21 (some centres undefined) | 58.3% (active)
Nc1nonc1-n1nnc(C(=O)N/N=C/c2ccccc2O)c1CN1CCCC1 | 49.8%
Cc1noc(COc2ccccc2OCc2onc(C)c2Cl)c1Cl | -1.26%
CC(c1ccco1)N(C(=O)c1ccc(S(=O)(=O)N2CCCCC2)cc1)c1ccccn1 (centres undefined) | -1.32%
Cc1cc(C)nc(NS(=O)(=O)c2ccc(N3C(=O)C4CCCCC4C3=O)cc2)n1 (centres undefined) | 1.53%
CC(=O)N1CC(=O)N(CC(=O)Nc2ccc(Br)cc2)C1=S | 2.4%
Cc1ccc(-n2c(C)cc(/C=N/Nc3ccc([N+](=O)[O-])cn3)c2C)c(C)c1 | 0.104%
CS(=O)(=O)N(CC(=O)Nc1ccc(Cl)c(Cl)c1)C1CCCCC1 | -0.751%
Cc1ccc(C)c(NC(=O)COC(=O)c2nn(C)c(=O)c3ccccc23)c1 | -0.308%
Brc1ccc(/C=N/N2CCN(C3c4ccccc4-c4ccccc43)CC2)s1 | -1%
OC(COCC1COc2ccccc2O1)CN1CCN(c2ccc(F)cc2)CC1 (centres undefined) | -3.09%
CC1CCCCC1NC(=O)CCS(=O)(=O)c1cccc2nonc12 (centres undefined) | -1.36%
O=C(Nc1ccc(S(=O)(=O)N2CCCCC2)cc1)C1CC(=O)N(c2ccc(F)cc2)C1 (centres undefined) | 0.943%
COC(=O)c1sc(N)c(C(=O)OC)c1COC(=O)CNS(=O)(=O)c1ccc(C)cc1 | -5.73%
OCCC1CN(Cc2cccc(OC3CCCC3)c2)CCN1Cc1ccsc1 (centres undefined) | -2.02%
CSc1nccc(NC(=O)c2ccc(C(C)(C)C)cc2)n1 | 0.764%
Cc1noc(/C=C/c2ccco2)c1S(=O)(=O)N1CCC(C(=O)N2CCc3ccccc32)CC1 | -1.67%
CCC1Nc2ncnc(N3CCN(c4ccccc4)CC3)c2N(Cc2ccc(Cl)cc2)C1=O (centres undefined) | -3.36%

SMILES | inhibition
Cc1ccccc1C(=O)N1CCC(C(=O)Oc2ccc(C#N)cc2)CC1 | 3.01%
O=C(CN1CCN(c2ccc(O)cc2)CC1)NC1CCCc2ccccc21 (centres undefined) | -2.3%
CCn1cc(S(=O)(=O)c2cccc(C)c2)c(=O)c2cc(F)c(N3CCN(C)CC3)cc21 | -1.82%
COc1cc(/C=N\Nc2ccc([N+](=O)[O-])cn2)ccc1OCC(=O)O | 71.1% (active)
CCOC(=O)/C=C/c1ccc(C(F)(F)F)cc1S(=O)(=O)NC(C)(C)C | 0.204%
CCOC(=O)CN(C(=O)COc1nc(-c2ccccc2)cc(C)c1C#N)c1ccc(F)cc1 | 0.174%
Oc1ccc(-c2nncn2-c2ccccc2)cc1 | 53.7% (active)
COc1cc2c(cc1OC)CC1(CCCCC1)N=C2 | 0.717%
O=S(N1CCCCCC1)C12CC3CC(CC(C3)C1)C2 (centres undefined) | -2.72%
CCN(CC)N=Nc1cccc(NC(C)=O)c1 | 2.05%
CCCOc1ccc(Cc2c(O)nc(N)[nH]c2=O)cc1C | -0.849%
CC1(C)Cc2nc3sc4c(SCC(=O)NC(c5ccccc5)c5ccccc5)ncnc4c3cc2CO1 | 19.1%
CC(C)(C)c1ccc(/C=C/C(=O)NCCCn2ccnc2)cc1 | 1.07%
O=C(Nc1cccc(Cl)c1N1CCOCC1)c1ccc2c(c1)OCCO2 | 3.78%
O=C(O)CCCN1C(=O)C2C3c4ccccc4C(c4ccccc43)[C@@H]2C1=O (some centres undefined) | -1.27%
COCCCn1c(Cc2csc(Nc3cccc(Cl)c3)n2)nnc1SCC(=O)OC1CCCCC1 | 1.8%
Cc1c(Cl)cccc1NC(=O)NCc1ccc(C)n1C | -2.74%
COc1ccc(Cn2c(O)c(/C=C3/C=CC=N3)c(=O)[nH]c2=O)cc1 | 0.739%
Cc1ccccc1N(C(=O)Cc1cccs1)C(C(=O)NC1CCCCC1)c1cn(C)nc1C (centres undefined) | -1.17%
CCn1c(SC)nc(O)c(C(c2ccc(OC)c(O)c2)c2c(O)nc(SC)n(CC)c2=O)c1=O | -6.95%
